The values that follow come from PubChem BioAssay (EPA / NIEHS).

Usually AC50 stands for the concentration giving half of the maximal activity seen.

The structures appear in SMILES notation. Active and inactive are the calls of the source. Rule for the calls: active = hit-call score of the fitted dose curve at least 0.9, where 1 is the maximum; inactive = score below 0.9.

This experiment in a line: APR_HepG2_MitoMass_1hr: Apredica 1-hour HepG2 Assay for Mitochondrial Mass (AID 2282674). Particulars: high-content imaging, actives raise or lower the signal. As to the method: APR_HepG2_1hr is a cell-based, multiplexed-readout assay that uses HepG2, a human liver cell line, with measurements taken at 1 hour after chemical dosing in a 384-well plate.APR_HepG2_MitoMass_1hr is one of 10 assay component(s) measured or calculated from the APR_HepG2_1hr assay. It is designed to make measurements of cell phenotype, a form of morphology reporter, as detected with fluorescence intensity signals by HCS Fluorescent Imaging technology.Data from the assay component APR_HepG2_MitoMass_1hr was analyzed into 1 assay endpoint. This assay endpoint, APR_HepG2_MitoMass_1hr, was analyzed with bidirectional fitting relative to DMSO as the negative control and baseline of activity. Using a type of morphology reporter, gain or loss-of-signal activity can be used to understand changes in the signaling. Furthermore, this assay endpoint can be referred to as a primary readout, because this assay has produced multiple assay endpoints where this one serves a signaling function. To generalize the intended target to other relatable targets, this assay endpoint is annotated to the cell morphology intended target family, where the subfamily is organelle conformation.
Cells were treated with dimethyl sulfoxide (DMSO) as a solvent control at a final concentration of 0.5% v/v or with compounds in DMSO with a resulting final DMSO concentration of 0.5% v/v. Compound treatment was done at concentrations of 0.39, 0.78, 1.56, 3.12, 6.24, 12.5, 25, 50, 100, and 200 uM in duplicate on each plate. Cells were treated with compounds for 1, 24, or 72 hr. Carbonyl […] m-chloro-phenylhydrazone (CCCP) and taxol were used as positive controls for mitochondrial function and cytoskeletal stability, respectively; DMSO served as the negative control for this experiment. Cells were fixed by the direct addition of 50 uL formaldehyde in Hank's Balanced Salt Solution (HBSS) to a final concentration of 3.7%. After incubation in the fixation medium for 30 min at room temperature (293-298 K), cells were rinsed twice with HBSS and treated with cell permeabilization buffer (16 uL of 0.5% Triton X-100) for 10 min at room temperature (293-298 K) before labeling. For mitochondrial membrane potential and mitochondrial measurements, pre-fixed cells were incubated with 50 uL of MitoTracker Red CMXRos (Invitrogen) at a concentration of 250 nM for 30 min before fixation. In the remaining cases, post-fixed cells were labeled by incubation with a multiplexed mixture of primary antibodies in HBSS for 60 min at room temperature (293-298 K) to detect immunoreactivity of c-Jun (1:500), phospho-histone H3 (1:100), phospho-histone H2A.x (1:200), p53 (1:400), alpha-tubulin (1:200) and Hoechst 33342 (2 ug/mL). Cells were labeled for multiplexed imaging on two separate plates: a) Hoechst 33342, MitoTracker Red, phospho-histone H3, and alpha-tubulin, and b) Hoechst 33342, phospho-histone H2A.x, and c-Jun. A final rinse with HBSS (50 uL) was performed before analysis. The primary and secondary antibodies for the proteins were phospho-histone H3 (rabbit anti-phospho-histone H3 and FITC-donkey anti-rabbit IgG), phospho-histone H2A.x (mouse anti-phospho-histone H2A.x and FITC-donkey anti-mouse IgG), c-Jun (rabbit anti-phospho-c-Jun and Cy3-donkey anti-rabbit IgG), p53 (sheep anti-p53 and Cy5-donkey anti-sheep IgG), alpha-tubulin (mouse anti-alpha-tubulin and Cy5-donkey anti-mouse IgG). These antibodies are available as the CellCiphr HepG2 assay kit (Millipore).Digital images of each well were captured using a Cellomics ArrayScan VTI (Thermo Scientific Cellomics) (0.8 NA objective, 0.63x optical coupler, and XF-93 filter set) at 20x magnification. The images were acquired using the autofocus feature of the ArrayScan instrument, which entails the following steps. First, the camera focuses on channel 1 (Hoechst 33342), where nuclei are identified. Second, a Z offset of 1 um is used for capturing mitochondria (MitoTracker Red). Third, a Z offset of -2 um is used for capturing the cytoskeleton (tubulin). […]
Take `CCOc1nc(NC)nc(NC(=O)NS(=O)(=O)c2ccccc2C(=O)OC)n1`: the molecule was called inactive.
Still for that read-out and setting: the value for `COc1nn(CSP(=S)(OC)OC)c(=O)s1` was “inactive”.
Still for that read-out and setting: the value for `COP(=S)(OC)Oc1ccc(SC)c(C)c1` was “inactive”; that for `COC(=O)c1ccccc1S(=O)(=O)NC(=O)N(C)c1nc(C)nc(OC)n1` was “inactive”.
`N#Cc1c(Cl)c(Cl)c(Cl)c(C#N)c1Cl`: the AC50 was 5.34 µM (active).
On to `C[C@H]1[C@H](c2ccc(Cl)cc2)SC(=O)N1C(=O)NC1CCCCC1`, for which the call was inactive.
On the same count and under the same terms, the value for `N#CN` was “inactive”.
As for `CC[C@H](C)[C@H]1O[C@]2(C=C[C@@H]1C)C[C@@H]1C[C@@H](C/C=C(\C)[C@@H](O[C@H]3C[C@H](OC)[C@@H](O[C@H]4C[C@H](OC)[C@@H](O)[C@H](C)O4)[C@H](C)O3)[C@@H](C)/C=C/C=C3\CO[C@@H]4[C@H](O)C(C)=C[C@@H](C(=O)O1)[C@]34O)O2` (tested in a mixture with another compound), the AC50 is 26.8 µM (active).
`CC(C)(C)C(O)C(Oc1ccc(Cl)cc1)n1cncn1` (stereo not given): the result was inactive.
Same read-out and setting: then `CCC(C)Nc1c([N+](=O)[O-])cc(C(C)(C)C)cc1[N+](=O)[O-]` (stereo not given), with “inactive”.
For the molecule `CC(C)OC(=O)Nc1cccc(Cl)c1`, the outcome was inactive.
Regarding `CCS(=O)(=O)c1cccnc1S(=O)(=O)NC(=O)Nc1nc(OC)cc(OC)n1`, the result was inactive.
For `O=C(O)COc1ccc(Cl)cc1Cl`, the molecule was called inactive.
The same measure, in the same setting: then `Cc1[nH]c(=O)n(C(C)(C)C)c(=O)c1Cl`, with “inactive”; and `COP(=O)(OC)OC=C(Cl)Cl`, with “inactive”.
On the same count and under the same terms, the value for `ClC1C(Cl)C(Cl)C(Cl)C(Cl)C1Cl` (stereo not given) was “inactive”; that for `CCc1ccc(C(=O)NN(C(=O)c2cc(C)cc(C)c2)C(C)(C)C)cc1` was “inactive”; that for `CCCN(CCOc1c(Cl)cc(Cl)cc1Cl)C(=O)n1ccnc1` was “inactive”.
The same measure, in the same setting: then `O=[N+]([O-])c1c(Cl)c(Cl)c(Cl)c(Cl)c1Cl`, with “inactive”.
Regarding `COP(=S)(OC)Oc1ccc([N+](=O)[O-])cc1`, the call was inactive.
The same measure, in the same setting: the value for `CCCN(CCC)c1c([N+](=O)[O-])cc(C(F)(F)F)cc1[N+](=O)[O-]` was “inactive”.
For the molecule `CCOC1Oc2ccc(OS(C)(=O)=O)cc2C1(C)C` (stereo not given), the molecule was called inactive.
Still for that read-out and setting: then `O=C(Nc1ccccc1)Nc1cnns1`, with “inactive”.
The same measure, in the same setting: the value for `COC(=O)c1ccccc1S(=O)(=O)NC(=O)Nc1nc(C)nc(OC)n1` was “inactive”; that for `CNC(=O)Oc1ccccc1OC(C)C` was “inactive”.
In the case of `Oc1cc(Cl)ccc1Oc1ccc(Cl)cc1Cl`, the AC50 was 170 µM (active).
Turning to `O=[N+]([O-])/N=C1\NCCN1Cc1ccc(Cl)nc1`, the molecule was classed as inactive.
With `CC(C)(C)C(O)/C(=C\c1ccc(Cl)cc1Cl)n1cncn1` (stereo not given), the molecule was classed as inactive.
The same measure, in the same setting: the value for `[2H]C1([2H])[n+]2ccccc2-c2cccc[n+]2C1([2H])[2H]` was “inactive”; that for `CNC(=O)/C=C(\C)OP(=O)(OC)OC` was “inactive”.
Still for that read-out and setting: then `OCCOc1ccccc1`, with “inactive”; and `O=C(O)C(F)(F)C(F)(F)C(F)(F)C(F)(F)C(F)(F)C(F)(F)C(F)(F)F`, with “inactive”; and `O=C(O)CCCOc1ccc(Cl)cc1Cl`, with “inactive”.
Same read-out and setting: then `Clc1ccccc1-c1nnc(-c2ccccc2Cl)nn1`, with “inactive”; and `CCC(C)(NC(=O)c1cc(Cl)c(C)c(Cl)c1)C(=O)CCl` (stereo not given), with “inactive”.
Consider `CC(C)N(C(=O)COc1nnc(C(F)(F)F)s1)c1ccc(F)cc1`, for which the outcome was inactive.
Take `COC(=O)c1ccccc1CS(=O)(=O)NC(=O)Nc1nc(OC)cc(OC)n1`: the call was inactive.
The same measure, in the same setting: the value for `Cc1cc(C)nc(NC(=O)NS(=O)(=O)c2ccccc2C(=O)OC2COC2)n1` was “inactive”.
Same read-out and setting: then `O=C1c2ccccc2C(=O)N1SC(Cl)(Cl)Cl`, with “inactive”; and `CN1CSC(=S)N(C)C1`, with “inactive”.
